Compound activity deposited in PubChem BioAssay by NMMLSC.
Most compounds without a hit are left out; they make up all but 1.2% or so of the library.
RGS8-Gao – RGS8-Galphao binding modulators, primary screen, biochemical, multiplexed bead flow cytometry; Guanine nucleotide-binding protein G(o) subunit alpha (Homo sapiens), P09471; response (percent of control binding), % at 10 µM; hit rate 0.34% among 220,000; AID 1423, 2008; actives lie on both sides; in the data active = response below about 60% or above about 140%; inactive = in between;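 also: Galphao activated as the GDP aluminium fluoride complex binding bead-coupled RGS8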
Target sequence (P09471 whole entry, looked up): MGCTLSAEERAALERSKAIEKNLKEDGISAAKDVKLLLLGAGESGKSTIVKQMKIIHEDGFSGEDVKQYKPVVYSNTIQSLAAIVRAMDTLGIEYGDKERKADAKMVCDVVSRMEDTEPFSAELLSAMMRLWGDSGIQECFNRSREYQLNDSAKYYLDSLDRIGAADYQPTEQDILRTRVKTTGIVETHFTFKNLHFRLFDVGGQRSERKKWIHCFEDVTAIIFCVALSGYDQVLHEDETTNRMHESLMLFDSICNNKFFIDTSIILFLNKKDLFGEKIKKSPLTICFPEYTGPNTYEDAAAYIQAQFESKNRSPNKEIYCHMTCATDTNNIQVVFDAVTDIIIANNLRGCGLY
RGS16-Gao – modulators of RGS16 binding to Galphao, primary screen, biochemical, human proteins, multiplexed bead flow cytometry. Regulator of G-protein signaling 16 (Homo sapiens) + Guanine nucleotide-binding protein …. bead-based flow cytometry RGS16-Galphao binding, fluorescence; actives lie on both sides. binding response (% of control), % at 10 µM. hit rate 0.38% among 220,000. AID 1441, 2008;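 also: Galphao activated by GDP with aluminum fluoride before binding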
Target sequence (O15492 whole entry, looked up): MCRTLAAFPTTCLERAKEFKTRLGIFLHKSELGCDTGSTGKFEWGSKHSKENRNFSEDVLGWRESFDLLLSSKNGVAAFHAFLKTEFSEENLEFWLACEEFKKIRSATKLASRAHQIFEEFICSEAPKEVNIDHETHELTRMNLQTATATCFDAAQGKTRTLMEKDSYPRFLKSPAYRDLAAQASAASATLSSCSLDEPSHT
Target sequence (P09471 whole entry, looked up): as the sequence (P09471 whole entry, looked up) above
RGS4-Gao reg – modulators of RGS4 binding to Galphao, primary screen, biochemical, multiplexed bead flow cytometry; AID 1415, 2008; actives lie on both sides; Guanine nucleotide-binding protein G(o) subunit alpha (Homo sapiens), P09471; binding response (% of control), % at 10 µM; hit rate 0.33% among 220,000; in the data active = binding response below about 49% or above about 150%; inactive = in between;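 also: fluorescent Galphao activated with aluminum fluoride binding bead-coupled RGS4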
GSH fluor – compound fluorescence on glutathione beads, profiling panel, artefact control, biophysical, 488/530 nm, flow cytometry | GSH beads flow cytometry, compound fluorescence 488/530 nm; active compounds read high | fluorescence (KMESF) at 10 µM | hit rate 0.25% among 190,000 | AID 1776, 2009; in the data active = fluorescence above about 89;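 also: glutathione beads carrying GST-tagged Bcl family fusion proteins plus one bare bead set; values are compound well signal with DMSO vehicle wells as background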
Avidin fluor – green autofluorescence of compounds with avidin beads – biophysical, 488/530 nm, flow cytometry, artefact control, profiling panel | AID 1775, 2009 | hit rate 0.38% among 220,000 | compound fluorescence 488/530 nm; active compounds read high | fluorescence (KMESF) at 10 µM; in the data active = fluorescence above about 47
RGS7-Gao reg – RGS7-Galphao binding modulators, primary screen, biochemical, multiplexed bead flow cytometry. Guanine nucleotide-binding protein G(o) subunit alpha (Homo sapiens), P09471. actives lie on both sides. binding response (% of control), % at 10 µM. hit rate 0.35% among 220,000; in the data active = binding response below about 49% or above about 150%; inconclusive = no clear call, values can overlap the other calls; inactive = in between;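 also: fluorescent Galphao held in activated GDP-AlF4 state binding bead-coupled RGS7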
RGS-Gao – modulators of RGS–Galpha-o binding, primary screen, biochemical, multiplexed beads, flow cytometry, RGS4/7/8/16/19; hit rate 99% among 1,600; shares compounds with RGS16-Gao; RGS4–Galpha-o binding response, % at 10 µM; multiplexed bead flow cytometry;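 also: fluorescently labeled Galpha-o bound to GDP with aluminium fluoride binding biotinylated RGS beads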
Avidin counter – disruption of biotin probe capture by avidin, counter-screen for RGS protein interaction modulators, biochemical, flow cytometry, bead-based | inhibition, % at 10 µM | streptavidin beads, fluorescein-biotin binding | 1,700 tested, under 10 active | shares compounds with RGS16-Gao;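 active = inhibition above 50%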;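 also: median green fluorescence of gated singlet beads compared with DMSO control wells; 0% = DMSO wells and 100% = complete loss of bead fluorescence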
RGS8-Gao confirm – RGS8-Galphao binding modulators, confirmation, biochemical, multiplexed bead flow cytometry, single concentration; AID 1836, 2009; bead-based flow cytometry RGS8-Galphao binding, fluorescence; actives lie on both sides; hit rate 3% among 1,700; binding response (% of control), % at 10 µM; shares compounds with RGS16-Gao; in the data active = binding response below about 72% or above about 130%; inactive = in between;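 also: Galphao activated as GDP AlF4 complex before binding bead RGS8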
RGS7-Gao confirm – RGS7-Galphao binding modulators, confirmation, biochemical, multiplexed bead flow cytometry, single concentration; hit rate 7.8% among 1,700; shares compounds with RGS16-Gao; AID 1837, 2009; bead-based flow cytometry RGS7-Galphao binding; actives lie on both sides; response (percent of control binding), % at 10 µM; in the data active = response below about 75% or above about 130%; inactive = in between;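 also: fluorescent Galphao activated with GDP and aluminum fluoride binding bead-coupled RGS7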
RGS16-Gao single – modulators of RGS16-Galphao protein binding, confirmation, biochemical, single concentration, multiplexed bead flow cytometry | shares compounds with RGS16-Gao | bead-based flow cytometry; actives lie on both sides | response (% of control binding), % at 10 µM | hit rate 4% among 1,700 | AID 1838, 2009; in the data active = response below about 74% or above about 130%; inactive = in between;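 also: Galphao activated as the GDP aluminium fluoride complex binding bead-coupled RGS16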
RGS4-Gao single – modulators of RGS4-Galphao protein binding, confirmation, biochemical, single concentration, multiplexed bead flow cytometry; AID 1840, 2009; actives lie on both sides; binding response (% of control), % at 10 µM; hit rate 4% among 1,700; shares compounds with RGS16-Gao; in the data active = binding response below about 74% or above about 130%; inactive = in between
RGS19-Gao single – regulators of RGS19-Galphao binding, confirmation, biochemical, single point, multiplexed bead flow cytometry; AID 1841, 2009; hit rate 5% among 1,700; response (percent of control binding), % at 10 µM; bead-based flow cytometry RGS19-Galphao binding; actives lie on both sides; shares compounds with RGS16-Gao; in the data active = response below about 50% or above about 160%; inactive = in between;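 also: 100% = no compound control and 0% = blank background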
An asterisk follows results filed as active; i = inactive; ? = inconclusive; nt = no result shown; + = active, no number; [ ] = dose if it differs, or a comment. Unless noted, no rule for the calls is given here.

SMILES	RGS8-Gao	RGS16-Gao	RGS4-Gao reg	GSH fluor	Avidin fluor	RGS7-Gao reg	Avidin counter	RGS8-Gao confirm	RGS7-Gao confirm	RGS16-Gao single	RGS4-Gao single	RGS19-Gao single	others
COC(C(=O)Nc1ccc(S(=O)(=O)Nc2c(C)cccc2C)cc1)c1ccccc1 (stereo not given)	100.1	106.5	101.7	14	14	102.3	nt	nt	nt	nt	nt	nt
Cn1c(=O)c2c(=O)cc(N)[nH]c2n(C)c1=O	77.3	99.8	97.2	nt	7	?	0.3	100.4	102.8	100.6	102.4	99.4
CCOc1ccc2nc(Nc3nc(CSc4nnnn4-c4ccccc4)cc(=O)[nH]3)nc(C)c2c1	103.5	106.5	102.6	23	6	103.7	nt	nt	nt	nt	nt	nt
CN(C)CCCN(C(=O)c1ccco1)c1nc2ccc(F)cc2s1	104.0	102.2	103.1	15	12	?	nt	nt	nt	nt	nt	nt
Cn1c(Cn2c(=O)sc3ccccc32)nnc1SCC(=O)NCc1ccco1	100.3	107.0	99.3	16	26	96.8	nt	nt	nt	nt	nt	nt
CCOC(=O)C1CCCN(C2CC(=O)N(c3ccccc3)C2=O)C1 (stereo not given)	95.4	95.6	94.2	12	10	86.2	nt	nt	nt	nt	nt	nt
CCOC(=O)Cc1csc(NC(=O)c2cc3c(s2)CCCC3)n1	100.8	101.2	104.8	15	10	111.9	nt	nt	nt	nt	nt	nt
O=C(CCCCn1c(=O)c2ccccc2n(Cc2ccc(F)cc2)c1=O)NCc1ccco1	97.8	99.2	95.1	19	7	101.1	nt	nt	nt	nt	nt	nt
Cn1c(-n2c(CCCN3C(=O)c4ccccc4C3=O)nc3ccccc3c2=O)nc2ccccc21	117.8	725.0	180.5*[activator]	255*	42	116.0	-1.3	102.5	106.7	103.4	103.4	104.7
COC(=O)c1sc(-c2cccs2)cc1N	116.2	159.1	173.3*[activator]	nt	50*	?	1.4	99.6	99.4	98.4	100.6	97.3
CCOC(=O)c1ccc(N2C(=O)CC(N3CCN(C/C=C/c4ccccc4)CC3)C2=O)cc1 (stereo not given)	153.5*[activator]	i	133.7	66	7	121.6	0.0	109.0	108.4	112.0	104.9	114.8	RGS-Gao=133.7*
O=C(Nc1ccccn1)c1onc2c1CCCC2	96.4	84.3	98.3	11	4	103.2	nt	nt	nt	nt	nt	nt
CCNC(=O)NC(=O)CSc1ccc(NC(C)=O)cc1	72.5	57.7	46.9*	12	13	54.4	-0.4	110.4	113.1	114.1	108.5	121.0
COc1ccc(NS(=O)(=O)c2cc([N+](=O)[O-])ccc2N/N=C\c2c(C)[nH]c3ccccc23)cc1	110.4	144.9	150.7*[activator]	19	51*	136.0	-0.1	101.1	158.9*[activator]	116.6	128.4*[activator]	199.2*[activator]
Cc1cc(CNC(=O)c2ccc3c(c2)OCO3)c2ccccc2n1	94.1	91.9	91.2	8	9	92.3	nt	nt	nt	nt	nt	nt
COc1ccc(C(CCNCc2ccc(N(C)C)cc2)C(C)C)cc1 (stereo not given)	107.7	109.5	106.0	nt	4	?	nt	nt	nt	nt	nt	nt
Cc1ccc2nc(-c3cccnc3)c(NC3CCCCC3)n2c1	121.3	203.3*[activator]	114.1	4	13	117.0	-1.3	107.0	104.1	109.8	104.3	119.5	RGS-Gao=114.1*
CSc1nc(N)nc(C2CC2)n1	65.8	96.8	95.9	nt	5	?	-1.8	98.7	93.6	96.0	99.7	105.9
Cc1ccc2nc(N(CCCN(C)C)C(=O)c3ccco3)sc2c1	237.2*[activator]	+[activator]	+[activator]	232*	252*	+[activator]	0.2	100.9	93.1	99.7	97.9	101.1
COc1ccc(-n2c(C)cc(/C=C3/SC(=S)N(C)C3=O)c2C)cc1	2.9*	-2.3*	-20.3*	24	-3	-5.5*	3.0	98.6	103.9	97.9	98.2	102.7
COC(=O)c1ccccc1COn1c(=O)c[n+]([O-])c2ccccc21	91.4	187.0	231.2*[activator]	19	45	158.1*[activator]	0.2	100.7	99.5	98.8	102.7	95.7
Cc1cc(=O)[nH]c(SCC(=O)Nc2ccc(F)c([N+](=O)[O-])c2)n1	100.4	98.3	101.8	11	10	?	nt	nt	nt	nt	nt	nt
Cc1ccc(S(=O)(=O)CC(=O)Nc2ccc(F)c(F)c2F)cc1	9.2*	-6.7*	-12.1*	nt	-2	?	-1.0	100.7	101.5	99.5	101.4	97.4
NS(=O)(=O)c1ccc(CCNC(=O)C2CCC(Cn3c(=S)[nH]c4ccccc4c3=O)CC2)cc1 (stereo not given)	13.3*	11.4*	22.1*	14	2	16.7*	1.2	103.2	104.5	105.2	103.1	100.9
CN(C)S(=O)(=O)c1ccc2[nH]cc(/C=C/c3nc4ccccc4c(=O)n3-c3ccccc3)c2c1	102.3	98.9	101.3	16	34	100.7	nt	nt	nt	nt	nt	nt
